Laboratory results published in publication PMC4336329 (PLoS ONE, 2015).
About 14,000 (4.5%) of roughly 310,000 compounds showed an effect of 50% or more. Effects have a minus sign here. This is one part of a sample in which strong results are shown more often than they occur.

What follows are compounds tested against human ether-à-go-go-related gene (hERG) potassium channel (human, UniProt Q12809) (assay: primary screen, population patch clamp on CHO cells stably expressing hERG; higher = less effect of the substance).
human ether-à-go-go-related gene (hERG) potassium channel, sequence (Q12809 whole entry, looked up): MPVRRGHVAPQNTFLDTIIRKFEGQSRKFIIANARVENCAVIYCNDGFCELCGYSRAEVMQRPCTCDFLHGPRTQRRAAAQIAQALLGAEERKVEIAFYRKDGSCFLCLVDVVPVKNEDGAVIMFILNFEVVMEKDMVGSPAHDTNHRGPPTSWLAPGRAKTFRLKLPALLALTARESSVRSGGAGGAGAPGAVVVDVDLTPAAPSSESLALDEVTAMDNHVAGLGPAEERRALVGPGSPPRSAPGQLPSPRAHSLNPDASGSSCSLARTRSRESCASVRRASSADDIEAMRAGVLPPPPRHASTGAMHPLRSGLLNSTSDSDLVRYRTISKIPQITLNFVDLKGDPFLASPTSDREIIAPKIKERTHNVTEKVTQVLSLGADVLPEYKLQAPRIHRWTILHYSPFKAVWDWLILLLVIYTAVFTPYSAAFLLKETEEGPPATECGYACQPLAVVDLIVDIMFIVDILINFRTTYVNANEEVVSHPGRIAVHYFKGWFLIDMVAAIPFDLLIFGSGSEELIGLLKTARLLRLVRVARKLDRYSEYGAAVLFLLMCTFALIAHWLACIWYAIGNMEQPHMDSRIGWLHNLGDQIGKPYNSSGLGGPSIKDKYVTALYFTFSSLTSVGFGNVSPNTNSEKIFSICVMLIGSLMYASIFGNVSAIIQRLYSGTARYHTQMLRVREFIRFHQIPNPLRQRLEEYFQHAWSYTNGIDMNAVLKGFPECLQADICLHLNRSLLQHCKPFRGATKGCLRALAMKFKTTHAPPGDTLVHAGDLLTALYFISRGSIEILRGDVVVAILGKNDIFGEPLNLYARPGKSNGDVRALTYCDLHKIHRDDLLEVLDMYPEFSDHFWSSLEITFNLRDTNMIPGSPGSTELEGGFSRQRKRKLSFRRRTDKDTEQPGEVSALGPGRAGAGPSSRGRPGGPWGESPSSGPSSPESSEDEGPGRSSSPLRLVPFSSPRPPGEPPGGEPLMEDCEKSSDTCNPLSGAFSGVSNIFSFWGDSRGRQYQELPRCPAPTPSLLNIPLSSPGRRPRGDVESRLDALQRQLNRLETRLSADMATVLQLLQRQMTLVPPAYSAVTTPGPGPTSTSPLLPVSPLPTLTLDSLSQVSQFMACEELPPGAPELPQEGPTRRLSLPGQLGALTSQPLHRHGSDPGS
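Further: peak tail current of the secondary pulse compared with the same well before compound.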

In order of falling “hERG current change (%, negative = inhibition) at 10uM” value:
1. O=C(CCl)NCCN1C(=O)S/C(=C\c2cccnc2)C1=O  26.1%
2. Cc1c(Cl)cccc1NC(=S)NCc1ccccc1  16.5%
3. CCCCCn1c(=O)[nH]c2cc(C(=O)Nc3ccc(OC)cc3)ccc2c1=O  14.9%
4. OCC(O)/C=N/Nc1nc2ccccc2s1 (centres unmarked)  14%
5. Cc1nc2cc(NCc3ccccc3O)ccc2n1Cc1ccccc1  13.8%
6. CCNC(=S)N/N=C(\C)c1ccc2c(c1)OCCO2  13.4%
7. Cc1cc(NC(=O)c2cccc3c2C(=O)N(C2CCCCC2)C3)ccc1Br  13%
8. O=C(NC1CCCCCC1)C1CCN(S(=O)(=O)c2c(Cl)cccc2Cl)CC1  11.6%
9. C/C(CCc1ccc2c(c1)OCO2)=N\NC(=O)c1ccccc1  9.96%
10. CC1(C)CC(NS(=O)(=O)c2ccc(Cl)cc2)CC(C)(C)N1  9.34%
11. CNC(=S)N/N=C(\C)c1ccc2c(c1)OCCO2  9.21%
12. COC(=O)c1cc(-c2ccc(Br)cc2)on1  8.48%
13. NC(=O)c1ccccc1OCC(=O)N1CCc2ccccc2C1  8.34%
14. Cc1ccc(NC(=O)c2sc(N)nc2-c2ccc([N+](=O)[O-])cc2)cc1C  8.18%
15. CN(C(=O)c1cccnc1)c1nnc(-c2cnccn2)s1  8.06%
16. CC(=O)Nc1nc(C(F)(F)F)cs1  7.96%
17. Cc1cc(NC(=O)CCN2C(=O)C3C4C=CC(C4)C3C2=O)c2ccccc2n1 (centres unmarked)  7.51%
18. CC(C)C1Nc2ccc(S(N)(=O)=O)cc2C2C=CCC21 (centres unmarked)  5.89%
19. CCOC(=O)c1cccc(NC(=O)C2CCCO2)c1 (centres unmarked)  4.7%
20. CC(=O)NCC(=O)OCc1ccc([N+](=O)[O-])cc1  3.26%
21. COc1ccccc1N1CC(C(=O)NCCN2C(=O)S/C(=C\c3cccnc3)C2=O)CC1=O (centres unmarked)  1.78%
22. CS(=O)(=O)c1ccc(C(=O)NCCN2C(=O)S/C(=C\c3cccnc3)C2=O)cc1[N+](=O)[O-]  1.32%
23. Brc1ccccc1CNCCc1ccc2c(c1)OCO2  0.404%
24. Cc1cccc(N2CN=C3SCC(=O)N3C2)c1  0.175%
25. CCOc1ccc(N2CC(C(=O)NCCN3C(=O)S/C(=C\c4cccnc4)C3=O)CC2=O)cc1 (centres unmarked)  -0.149%
26. Cc1c(Br)c([N+](=O)[O-])nn1CC(=O)Nc1ccc(C(N)=O)cc1  -2.84%
27. CC(=O)n1cc([C@H]2C=C(C(=O)Nc3ccccc3)O[C@@H](OCc3ccc(CO)cc3)C2)c2ccccc21  -2.85%
28. O=C(NCCN1C(=O)S/C(=C\c2ccc(F)cc2)C1=O)c1cccc(S(=O)(=O)N2CCOCC2)c1  -3.04%
29. CSc1ccc(C(C(C(=O)c2cccs2)N2CCOCC2)N2CCOCC2)cc1 (centres unmarked)  -3.73%
30. O=C(O)c1ccc(NCc2nc3ccccc3n2Cc2ccccc2)cc1  -4.61%
31. COc1ccc(CCn2nnnc2C(C(C)C)N2CCN(c3ncccn3)CC2)cc1OC (centres unmarked)  -5.93%
32. Cc1cc(OCCCC(=O)NCCN2C(=O)S/C(=C\c3cccnc3)C2=O)ccc1Cl  -6.35%
33. COc1ccc(C2c3c(ccc4ccccc34)Oc3ncn4nc(Cc5ccccc5)nc4c32)cc1OC (centres unmarked)  -7.49%
34. CC(C)c1ccc(S(=O)(=O)N2CCC(C(=O)N3CCC3)CC2)cc1  -9.72%
35. Cc1cccc(Oc2cnn(C(C)(C)C)c(=O)c2Cl)c1  -10%
36. O=C(NCCN1C(=O)S/C(=C\c2cccnc2)C1=O)c1ccc(S(=O)(=O)N2CCCC2)cc1  -11.3%
37. Cc1ccc(S(=O)(=O)N2CCC(C(=O)Nc3ccc(C(C)C)cc3)CC2)cc1  -11.5%
38. COCCNC(=S)N/N=C(\C)CCc1ccc2c(c1)OCO2  -11.6%
39. Cc1cccc(NCc2nc3ccccc3n2Cc2ccccc2)c1  -13.1%
40. Cc1nnc(SCC(=O)Nc2ccc(N3CCOCC3)cc2)n1-c1ccccc1  -14.5%
41. Cc1ccc(S(=O)(=O)C2(C(=O)NCc3ccccc3Cl)CC2)cc1  -15.2%
42. CCn1cnc2cc(NCc3cccs3)ccc21  -15.9%
43. COc1ccc(C2c3c(ncn(CCN4CCOCC4)c3=N)Oc3ccc4ccccc4c32)cc1OC (centres unmarked)  -16.6%
44. O=C(NCC1CCCO1)C1CCN(S(=O)(=O)c2cc(Cl)ccc2Cl)CC1 (centres unmarked)  -19%
45. CN(C)C1(CNC(=O)C2CCN(S(=O)(=O)c3ccccc3C(F)(F)F)CC2)CCCCC1  -29.8%
46. CN(C)C1(CNC(=O)C2CCN(S(=O)(=O)c3cccc(C(F)(F)F)c3)CC2)CCCCC1  -34.6%
47. Cc1c(C(=O)NCCN2C(=O)S/C(=C\c3cccnc3)C2=O)cccc1[N+](=O)[O-]  -45.1%
48. COc1ccc(C2c3c(ncn(CCN4CCOCC4)c3=N)Oc3ccc4ccccc4c32)cc1 (centres unmarked)  -47.2%
49. COc1ccc(C2c3c(ncn(CCCN4CCOCC4)c3=N)Oc3ccc4ccccc4c32)cc1OC (centres unmarked)  -51.3%
50. COc1ccc(C2c3ccc4ccccc4c3Oc3ncn(CCN4CCOCC4)c(=N)c32)cc1OC (centres unmarked)  -53.4%
51. CC(C)c1ccc(S(=O)(=O)N2CCC(C(=O)NCC3(N(C)C)CCCCC3)CC2)cc1  -54.4%
52. O=C(NCCN1C(=O)S/C(=C\c2cccnc2)C1=O)c1cc(S(=O)(=O)N2CCOCC2)ccc1F  -59%
53. C/C(CCc1ccc2c(c1)OCO2)=N\NC(=S)NC(C)C  -59.4%
54. CC(C)(Oc1ccc(Cl)cc1)C(=O)NCCN1C(=O)S/C(=C/c2cccnc2)C1=O  -62.9%
55. C/C(=N\NC(=S)NC(C)C)c1ccc2c(c1)OCCO2  -63.6%
56. COc1ccc(C(=O)NCCN2C(=O)S/C(=C\c3cccnc3)C2=O)cc1[N+](=O)[O-]  -63.8%
57. CN(C)C1(CNC(=O)C2CCN(S(=O)(=O)c3cc(Cl)ccc3Cl)CC2)CCCCC1  -64.1%
58. CCn1cnc2cc(NCc3nc4ccccc4n3Cc3ccccc3)ccc21  -65.6%
59. CN(C)C1(CNC(=O)C2CCN(S(=O)(=O)c3c(Cl)cccc3Cl)CC2)CCCCC1  -67.5%
60. CSc1cccc(N2CC(C(=O)NCCN3C(=O)S/C(=C\c4cccnc4)C3=O)CC2=O)c1 (centres unmarked)  -68.3%
61. COc1ccc(C2c3ccc4ccccc4c3Oc3ncn(CCN4CCOCC4)c(=N)c32)cc1 (centres unmarked)  -74.1%
62. Cc1nc2cc(NCc3nc4ccccc4n3Cc3ccccc3)ccc2n1C  -82%
